Screening results (PubChem)
A selection: hits, their analogues and other compounds. The true share with any hit is near 5.7%.
GRIN3A LBD mod: NR3A (human) ligand-binding domain modulation; NR3A LBD differential scanning fluorimetry, Tm shift; 0% = protein alone, 100% = glycine-bound protein; Tm shift relative to glycine control, % at 25 µM; 340,000 compounds, 2.5% hits;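 active means melting temperature shift of at least 10% of the positive control shift, at one fixed dose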
MPTP inh: permeability transition pore inhibition | isolated mouse mitochondria, Ca2+ swelling absorbance, 30 min | inhibition, % at 10 µM | 360,000 compounds, 1.4% hits | AID 602449;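 active means inhibition of 50% or more, scaled per plate between neutral and stimulator controls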
rCAG RNA binder: binds r(CAG) RNA repeats. r(CAG) RNA repeat, TO-PRO-1 dye displacement fluorescence. inhibition, % at 3 µM. 370,000 compounds, 1.3% hits. AID 651821;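 active means inhibition above the plate cutoff, the mean of all test compounds on that plate plus 3 SD, cut at about 35% in these data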;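 further: higher means more dye released from RNA so lower well fluorescence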
FAS-TE inh: inhibitors of human fatty acid synthase thioesterase domain. 360,000 compounds, 0.67% hits. recombinant FAS-TE, OMFH fluorogenic substrate, fluorescence endpoint. AID 602261. inhibition, % at 15 µM. P49327;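 active means compounds whose normalised, plate-corrected inhibition of enzyme fluorescence in the single-dose primary screen is 50% or more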
Target sequence (P49327 whole entry, looked up, the tested form may be a part): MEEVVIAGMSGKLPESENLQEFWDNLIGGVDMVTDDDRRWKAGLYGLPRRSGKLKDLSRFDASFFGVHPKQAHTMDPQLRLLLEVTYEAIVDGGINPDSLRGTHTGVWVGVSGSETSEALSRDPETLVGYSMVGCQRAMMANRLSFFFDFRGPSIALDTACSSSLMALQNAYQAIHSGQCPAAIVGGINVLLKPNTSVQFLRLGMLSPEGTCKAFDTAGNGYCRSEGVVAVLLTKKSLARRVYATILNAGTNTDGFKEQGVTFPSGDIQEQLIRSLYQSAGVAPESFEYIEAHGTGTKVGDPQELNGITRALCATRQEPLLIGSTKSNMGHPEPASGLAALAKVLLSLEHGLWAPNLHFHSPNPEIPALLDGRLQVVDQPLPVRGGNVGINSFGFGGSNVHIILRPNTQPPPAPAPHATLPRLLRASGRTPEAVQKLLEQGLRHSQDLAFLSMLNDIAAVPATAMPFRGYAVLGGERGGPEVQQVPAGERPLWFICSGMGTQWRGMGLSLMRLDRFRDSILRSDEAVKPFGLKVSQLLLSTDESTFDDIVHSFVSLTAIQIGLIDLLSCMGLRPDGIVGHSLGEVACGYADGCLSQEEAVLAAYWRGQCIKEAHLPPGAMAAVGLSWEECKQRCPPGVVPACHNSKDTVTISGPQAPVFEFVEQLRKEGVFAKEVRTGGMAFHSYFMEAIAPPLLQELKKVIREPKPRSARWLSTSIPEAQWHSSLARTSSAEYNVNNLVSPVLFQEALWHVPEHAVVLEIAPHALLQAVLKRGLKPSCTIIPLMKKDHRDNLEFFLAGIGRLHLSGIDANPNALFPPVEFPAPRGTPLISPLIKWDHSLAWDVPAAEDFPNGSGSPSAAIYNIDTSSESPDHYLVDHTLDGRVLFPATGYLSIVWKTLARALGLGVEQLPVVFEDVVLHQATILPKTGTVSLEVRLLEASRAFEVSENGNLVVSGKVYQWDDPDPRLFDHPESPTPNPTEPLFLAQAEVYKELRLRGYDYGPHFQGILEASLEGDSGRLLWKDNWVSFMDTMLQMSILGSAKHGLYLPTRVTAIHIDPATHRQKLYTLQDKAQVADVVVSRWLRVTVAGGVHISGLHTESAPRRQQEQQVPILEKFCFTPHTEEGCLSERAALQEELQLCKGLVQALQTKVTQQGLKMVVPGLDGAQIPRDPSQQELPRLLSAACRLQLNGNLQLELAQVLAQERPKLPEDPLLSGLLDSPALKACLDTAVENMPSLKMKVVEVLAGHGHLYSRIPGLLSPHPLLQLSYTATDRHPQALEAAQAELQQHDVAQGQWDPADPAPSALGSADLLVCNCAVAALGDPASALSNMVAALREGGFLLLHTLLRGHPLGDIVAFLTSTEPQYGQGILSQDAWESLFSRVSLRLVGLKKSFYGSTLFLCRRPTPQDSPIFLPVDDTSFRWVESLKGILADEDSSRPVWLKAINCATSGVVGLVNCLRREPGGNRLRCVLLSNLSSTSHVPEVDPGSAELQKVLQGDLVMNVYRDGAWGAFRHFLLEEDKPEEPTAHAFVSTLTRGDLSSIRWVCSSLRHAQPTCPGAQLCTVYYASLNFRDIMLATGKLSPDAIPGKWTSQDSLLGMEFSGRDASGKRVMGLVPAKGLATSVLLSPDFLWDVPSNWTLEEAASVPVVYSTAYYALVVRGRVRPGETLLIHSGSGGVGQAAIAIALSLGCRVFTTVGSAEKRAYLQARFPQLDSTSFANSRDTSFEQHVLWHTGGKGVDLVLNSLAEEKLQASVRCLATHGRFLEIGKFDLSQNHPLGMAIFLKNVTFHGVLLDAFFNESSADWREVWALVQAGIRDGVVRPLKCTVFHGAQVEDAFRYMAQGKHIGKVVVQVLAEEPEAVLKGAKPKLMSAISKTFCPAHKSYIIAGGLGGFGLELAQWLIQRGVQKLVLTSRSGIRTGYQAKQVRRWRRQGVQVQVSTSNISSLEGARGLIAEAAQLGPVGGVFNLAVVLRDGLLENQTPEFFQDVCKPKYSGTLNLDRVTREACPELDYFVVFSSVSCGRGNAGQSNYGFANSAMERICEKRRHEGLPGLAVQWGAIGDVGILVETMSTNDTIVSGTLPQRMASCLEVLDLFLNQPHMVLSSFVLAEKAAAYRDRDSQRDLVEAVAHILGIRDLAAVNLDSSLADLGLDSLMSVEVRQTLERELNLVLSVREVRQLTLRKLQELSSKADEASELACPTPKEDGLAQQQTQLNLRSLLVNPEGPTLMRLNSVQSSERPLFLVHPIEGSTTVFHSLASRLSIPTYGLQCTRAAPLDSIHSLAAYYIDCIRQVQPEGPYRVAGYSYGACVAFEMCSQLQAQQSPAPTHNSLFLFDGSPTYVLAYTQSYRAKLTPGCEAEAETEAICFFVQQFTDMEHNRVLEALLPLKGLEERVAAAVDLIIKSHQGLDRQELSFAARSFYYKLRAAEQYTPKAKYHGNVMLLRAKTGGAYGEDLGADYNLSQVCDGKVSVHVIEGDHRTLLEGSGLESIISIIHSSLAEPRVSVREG
Myeloid diff MLP: compounds promoting myeloid differentiation. 360,000 compounds, 1% hits. calls only at 10 µM. AID 624256. ER-HoxA9 myeloid progenitors, lysozyme-GFP differentiation, flow cytometry;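 active means normalized GFP-positive differentiation at or above the plate's own cutoff, the solvent-only control mean plus 3 SD; inconclusive means no clear call, values can overlap the other calls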;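 further: cells exposed to compound for four days before flow analysis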
Rh123 counter: membrane potential counter-screen of mitochondrial pore inhibitors. 5,000 compounds, 78% hits. isolated mitochondria, Rhodamine 123 fluorescence. shares compounds with MPTP inh. AID 624504. inhibition, % at 10 µM; in the data active means inhibition above about 22%
MPTP abs DR: dose response confirmation of mitochondrial permeability transition pore inhibitors; 780 compounds, 58% hits; IC50, µM; isolated mitochondria swelling, absorbance; shares compounds with MPTP inh; AID 651561; in the data active means IC50 below about 20 µM
MPTP cs DR: MPTP inhibitor counter-screen activity, dose response | shares compounds with MPTP inh | isolated mitochondria counterscreen, fluorescence read-out | IC50, µM | 780 compounds, 49% hits | AID 651564; in the data active means IC50 below about 80 µM
Hits are given with their value.

`Cc1cc(Cl)ccc1NC(=S)NCCc1ccc(Cl)cc1` gave GRIN3A LBD mod inactive, MPTP inh 88, rCAG RNA binder inactive, FAS-TE inh inactive, Myeloid diff MLP inactive and Rh123 counter 81.
Screening CCCN(CCC)CC(O)Cn1cc(/C=C/C(=O)c2cccs2)c2ccccc21 (centres undefined) returned GRIN3A LBD mod inactive, MPTP inh 74.4, rCAG RNA binder inactive, FAS-TE inh inactive, Myeloid diff MLP active and Rh123 counter inactive.
CN1C(=S)SC(N(O)C(=O)Nc2ccc(Cl)c(Cl)c2)C1(C)C (centres undefined) was read as GRIN3A LBD mod inactive, MPTP inh 98, rCAG RNA binder inactive, FAS-TE inh inactive, Myeloid diff MLP inactive and Rh123 counter 86.
For CC1CCC(NC(=O)c2cccc(S(=O)(=O)N3CCN(c4ccccc4)CC3)c2)CC1 (centres undefined) the results were GRIN3A LBD mod inactive, MPTP inh 76.4, rCAG RNA binder inactive, FAS-TE inh inactive, Myeloid diff MLP inactive, Rh123 counter inactive, MPTP abs DR inactive and MPTP cs DR inactive.
Screening ClC(Cl)c1nnc(-c2ccccc2)c(-c2c[nH]c3ccccc23)n1 returned GRIN3A LBD mod inactive, MPTP inh 52, rCAG RNA binder inactive, FAS-TE inh inactive, Myeloid diff MLP inconclusive and Rh123 counter 47.
For CCn1c2ccccc2c2cc(NC(=O)COC(=O)c3ccc(F)cc3F)ccc21 the results were rCAG RNA binder inactive.
Screening O=C1NC(c2ccccc2)=C(c2ccc3ccccc3n2)C(c2ccccc2)N1 (centres undefined) returned GRIN3A LBD mod inactive, MPTP inh inactive, rCAG RNA binder inactive, FAS-TE inh inactive and Myeloid diff MLP inactive.
`O=C(Nc1cccs1)Nc1c(F)c(F)cc(F)c1F` gave GRIN3A LBD mod inactive, MPTP inh inactive, rCAG RNA binder inactive, FAS-TE inh inactive and Myeloid diff MLP inactive.
For C=CCN1C(=O)[C@]2(OCCC=C[C@H]2C)c2cc(OC)ccc21 the results were rCAG RNA binder inactive.
For CCc1cccc(NC(=O)Nc2cccs2)c1 the results were GRIN3A LBD mod inactive, MPTP inh 79, rCAG RNA binder inactive, FAS-TE inh inactive, Myeloid diff MLP inactive and Rh123 counter 99.
For CCCCSCCCNC(=O)Nc1ccc(CC)cc1 the results were GRIN3A LBD mod inactive, MPTP inh 86, rCAG RNA binder inactive, FAS-TE inh inactive, Myeloid diff MLP inactive and Rh123 counter 83.
For COCCN1Cc2cc(C(=O)OC)c3c(c2C1=O)c1cc(F)ccc1n3S(=O)(=O)c1ccc(C)cc1 the results were rCAG RNA binder inactive.
CSc1ncccc1C(=O)Nc1ccc(S(=O)(=O)Nc2nccs2)cc1 was read as GRIN3A LBD mod inactive, MPTP inh inactive, rCAG RNA binder inactive, FAS-TE inh inactive and Myeloid diff MLP inactive.
For CCC(=O)N(c1nnc(SCC(=O)Nc2ccc(N3CCOCC3)cc2)s1)C1CC1 the results were GRIN3A LBD mod inactive, MPTP inh inactive, rCAG RNA binder inactive, FAS-TE inh inactive and Myeloid diff MLP inactive.
`CCCCNS(=O)(=O)c1ccc(NC(=O)C(Sc2ccccc2)c2ccccc2)cc1` (centres undefined) gave GRIN3A LBD mod 21, MPTP inh 76, rCAG RNA binder inactive, FAS-TE inh inactive, Myeloid diff MLP inactive and Rh123 counter 68.
CC1CCN(CCCNS(=O)(=O)c2cc3c(cc2Br)CCN3C(=O)C2CC2)CC1 was read as rCAG RNA binder inactive.
Screening COc1cccc(OCCNC(=O)CSc2ccc(C(F)(F)F)cc2[N+](=O)[O-])c1 returned GRIN3A LBD mod inactive, MPTP inh 76, rCAG RNA binder inactive, FAS-TE inh inactive, Myeloid diff MLP inactive and Rh123 counter 46.
For O=c1cc(-c2ccccc2)[nH]n1-c1ccc([N+](=O)[O-])cc1 the results were GRIN3A LBD mod inactive, MPTP inh 100, FAS-TE inh inactive, Myeloid diff MLP inactive and Rh123 counter 77.
